# In PubChem BioAssay (NCATS):
# A number with no mark means an inactive call. Results filed as inconclusive are left out. Entries that show only a call come without a potency. Calls of active or inactive are those of the source. The call rests on the fitted dose curve; in most records, active means well fitted curve in the direction sought with a large enough effect; inconclusive means small, poorly fitted or top-dose-only effect, or another doubt; inactive means no such curve, though single readings can be large; an effect the other way counts as inactive or inconclusive.
# Tests used:
# [1] = Confirmatory screen NINDS Rhodamine qHTS for Zika virus inhibitors (AID 1347161);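 further: purified Zika NS2B-NS3 protease with linked NS2B cofactor domain and Rhodamine110 peptide substrate; series mostly up to about 110 µM; nearly all actives have a fitted effect of over 60% in size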
# Summary of the method: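 Kinetic fluorescence (Ex 480 nm, Em 540 nm) over 15 min with 1.5 microM Rhodamine110 peptide and 25 nM linked protease.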
# [2] = Vero cells viability qHTS for Zika virus inhibitors (AID 1347167)
# Summary of the method: (§1)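 Compounds were tested in concentration series on cells grown in DMEM containing 4% FBS. After 24 to 48 hours, cellular ATP was measured by luminescence with CellTiter Glo.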
# [3] = HepG2 cells viability qHTS for Zika virus inhibitors (AID 1347168)
# Summary of the method: as §1
# [4] = qHTS for inhibitors of adenylyl cyclases using a fission yeast platform: a pilot screen against the NCATS LOPAC library (AID 1347410)
# Summary of the method: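 S. pombe CHP2027 (AC9-GNAS-PDE4D2) carrying a PKA-repressed fbp1-GFP reporter was exposed to LOPAC compounds (final up to 57 µM) for 18 h at 30C in the dark, in EMM with histidine, lysine and uracil; GFP gain-of-signal read by laser scanning cytometry.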
# [5] = Validation qHTS assay for inhibitors of Activation Induced Cytidine Deaminase (AID): UDG Counterscreen signal (AID 1347427)
# Summary of the method: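 Counterscreen read of UDG activity (2 U/mL, 4/3x) in the FRET deamination format with AID (1 uM, 4/3x), DJC20/DJC23 substrates (250 nM, 4x), 4 h at room temperature. NaOH stop, fluorescence at 560 ex/665 em.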
# [6] = biological target: Single-stranded DNA cytosine deaminase (Homo sapiens) (UniProt Q9GZX7); experiment: Validation qHTS assay for inhibitors of Activation Induced Cytidine Deaminase (AID): AID signal (AID 1347429)
# Chain of Single-stranded DNA cytosine deaminase (Homo sapiens) (Q9GZX7 whole entry, looked up): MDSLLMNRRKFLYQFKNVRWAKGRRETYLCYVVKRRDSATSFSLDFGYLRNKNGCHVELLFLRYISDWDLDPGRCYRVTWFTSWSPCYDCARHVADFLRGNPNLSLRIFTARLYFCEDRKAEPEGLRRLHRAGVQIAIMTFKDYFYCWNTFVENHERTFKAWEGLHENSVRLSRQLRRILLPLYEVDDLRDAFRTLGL
# Summary of the method: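 AID and UDG were combined and compounds added at final up to 114 uM, then DJC20/DJC23 FRET substrate was added for 4 hr at room temperature. NaOH was then added for 30 min before fluorescence was read at 540/590 nm.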
# [7] = Primary qHTS for inhibitors of La Crosse Virus (LACV) - induced cell death in SH-SY5Y cells (AID 1508616);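 further: top concentration of the series differs between compounds; higher means more rescue of cells from virus-induced death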
# Summary of the method: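 Luminescent ATP readout (ATPLite 1step, 5 min room temperature) measured rescue from LACV-induced death after 6 days of infection at 0.01 MOI; normalized to infected DMSO wells and uninfected DMSO wells.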
# [8] = biological target: Lysine-specific demethylase 5B (Homo sapiens) (UniProt Q9UGL1); experiment: Optimization screen for KDM5B Histone Demethylases FDH coupled qHTS against the LOPAC library (AID 1347166)
# Chain of Lysine-specific demethylase 5B (Homo sapiens) (Q9UGL1 whole entry, looked up): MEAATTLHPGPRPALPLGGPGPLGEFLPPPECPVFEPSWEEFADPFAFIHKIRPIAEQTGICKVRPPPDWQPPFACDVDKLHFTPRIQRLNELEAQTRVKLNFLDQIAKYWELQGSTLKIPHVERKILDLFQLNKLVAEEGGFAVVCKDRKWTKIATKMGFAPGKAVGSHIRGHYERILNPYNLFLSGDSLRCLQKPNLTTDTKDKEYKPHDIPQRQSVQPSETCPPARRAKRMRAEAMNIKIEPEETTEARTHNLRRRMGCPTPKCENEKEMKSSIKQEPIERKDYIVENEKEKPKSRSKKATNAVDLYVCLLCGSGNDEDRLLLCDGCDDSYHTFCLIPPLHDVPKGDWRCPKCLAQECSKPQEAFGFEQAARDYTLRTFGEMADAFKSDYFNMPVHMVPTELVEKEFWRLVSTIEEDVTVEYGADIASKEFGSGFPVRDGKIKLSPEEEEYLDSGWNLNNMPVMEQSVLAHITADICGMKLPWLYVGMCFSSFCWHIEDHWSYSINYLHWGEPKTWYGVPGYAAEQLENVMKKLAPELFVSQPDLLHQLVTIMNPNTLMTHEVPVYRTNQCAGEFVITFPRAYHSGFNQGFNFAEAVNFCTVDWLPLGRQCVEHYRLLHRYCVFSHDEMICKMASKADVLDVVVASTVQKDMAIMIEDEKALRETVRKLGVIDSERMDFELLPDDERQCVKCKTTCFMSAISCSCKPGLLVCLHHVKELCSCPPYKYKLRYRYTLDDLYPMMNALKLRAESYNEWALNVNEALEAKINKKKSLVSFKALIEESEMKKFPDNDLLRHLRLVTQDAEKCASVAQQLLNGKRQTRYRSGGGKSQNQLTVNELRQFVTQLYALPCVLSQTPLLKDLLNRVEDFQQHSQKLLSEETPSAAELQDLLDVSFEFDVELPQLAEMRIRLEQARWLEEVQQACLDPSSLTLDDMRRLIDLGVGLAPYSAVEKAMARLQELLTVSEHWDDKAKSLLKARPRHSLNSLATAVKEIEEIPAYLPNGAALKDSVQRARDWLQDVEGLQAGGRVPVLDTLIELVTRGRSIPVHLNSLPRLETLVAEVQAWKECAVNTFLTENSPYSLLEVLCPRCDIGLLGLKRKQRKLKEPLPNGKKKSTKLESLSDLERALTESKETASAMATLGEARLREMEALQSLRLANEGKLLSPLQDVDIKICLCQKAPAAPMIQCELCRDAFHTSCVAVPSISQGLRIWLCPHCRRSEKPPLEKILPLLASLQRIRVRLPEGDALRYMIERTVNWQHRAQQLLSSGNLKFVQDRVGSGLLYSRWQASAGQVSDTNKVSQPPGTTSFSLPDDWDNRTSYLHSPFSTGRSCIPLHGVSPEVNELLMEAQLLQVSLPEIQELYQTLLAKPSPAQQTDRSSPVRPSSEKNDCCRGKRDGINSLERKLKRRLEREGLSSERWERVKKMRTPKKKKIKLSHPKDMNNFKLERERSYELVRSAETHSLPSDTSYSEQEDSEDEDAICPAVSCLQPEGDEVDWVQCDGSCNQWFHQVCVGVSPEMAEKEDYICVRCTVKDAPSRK
# Summary of the method: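 KDM5BDeltaAP (200nM final) preincubated 10 min with compound, then 12.5uM H3K4Me3, 25uM a-ketoglutarate, ascorbate, Fe(II), NAD+ and FDH added; 50mM HEPES pH 7.5, 0.01% Tween-20. NADH fluorescence (340/450 nm) change over 30 min, room temperature.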
# [9] = qHTS to identify inhibitors of the type 1 interferon - major histocompatibility complex class I in skeletal muscle: primary screen against the NCATS LOPAC collection (AID 1347405);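 further: lytic HiBiT luminescence reporting HLA-B protein level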; further: potency means the concentration at half of the fitted maximal effect
# Summary of the method: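 Immortalized human C25cl48 myoblasts with HiBiT knocked into endogenous HLA-B*08:01 were stimulated with 4.0 ng/ml IFN-beta and given compounds in a 7-point, 1:4.3 titration from 46 uM final; after 24 hrs, lytic HiBiT luminescence was read.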
# [10] = qHTS to identify inhibitors of the type 1 interferon - major histocompatibility complex class I in skeletal muscle: primary screen against the NCATS Mechanism Interrogation Plate v5.0 (MIPE) Libary (AID 1347411); further: nearly all actives have a fitted effect of over 65% in size; further: potency means the concentration at half of the fitted maximal effect
# Summary of the method: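 Immortalized human C25cl48 myoblasts with HiBit knocked into endogenous HLA-B*08:01 were stimulated with 4.0 ng/ml IFN-beta and exposed to compounds (11-point 1:3 titration, top 46 uM final) for 24 hrs at 37 C; HiBiT lytic luminescence measured.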
# [11] = qHTS to identify inhibitors of the type 1 interferon - major histocompatibility complex class I in skeletal muscle: primary screen against the NCATS Pharmaceutical Collection (AID 1347407);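 further: luminescence of HiBiT knocked into endogenous HLA-B as interferon-induced MHC class I level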
# Summary of the method: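 Immortalized human myoblasts (C25cl48) with HiBiT knocked into endogenous HLA-B*08:01 were stimulated with 4 ng/ml IFN-beta and treated with compounds (8-point, 1:5, top 46 uM final) for 24 h at 37 C; HiBiT lytic luminescence read.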
# [12] = biological target: Protein phosphatase 1D (Homo sapiens) (UniProt O15297); experiment: RapidFire Mass Spectrometry qHTS Assay for Modulators of WT P53-Induced Phosphatase 1 (WIP1) (AID 1347424);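 further: amount of dephosphorylated VEPPL-S-QETFS peptide product formed by WIP1; series mostly up to about 63 µM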
# Chain of Protein phosphatase 1D (Homo sapiens) (O15297 whole entry, looked up): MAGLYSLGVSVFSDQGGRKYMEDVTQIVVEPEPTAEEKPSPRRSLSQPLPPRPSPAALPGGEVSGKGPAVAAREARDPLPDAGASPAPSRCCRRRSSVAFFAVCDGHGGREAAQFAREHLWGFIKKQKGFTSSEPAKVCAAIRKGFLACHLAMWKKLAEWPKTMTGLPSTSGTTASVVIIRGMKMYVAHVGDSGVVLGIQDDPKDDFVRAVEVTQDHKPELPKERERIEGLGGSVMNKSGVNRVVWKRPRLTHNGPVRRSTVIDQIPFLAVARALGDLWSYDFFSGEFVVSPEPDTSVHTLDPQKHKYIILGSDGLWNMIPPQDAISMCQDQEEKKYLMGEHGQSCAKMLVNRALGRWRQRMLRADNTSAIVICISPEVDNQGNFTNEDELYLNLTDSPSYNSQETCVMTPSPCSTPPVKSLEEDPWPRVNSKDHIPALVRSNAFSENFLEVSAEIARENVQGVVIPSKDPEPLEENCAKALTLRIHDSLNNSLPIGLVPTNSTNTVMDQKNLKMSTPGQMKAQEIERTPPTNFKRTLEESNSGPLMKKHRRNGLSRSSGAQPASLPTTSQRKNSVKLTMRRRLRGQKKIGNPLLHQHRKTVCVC
# Summary of the method: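 10 nM WIP1 + cpd, 1 h RT; + 2 uM VEPPL-pS-QETFS, 5 min RT; stop 0.5% formic acid; labelled product standard 1 uM; RapidFire MS. Buffer 50 mM Tris pH 7.5, 30 mM MgCl2, 1 mM TCEP.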
# [13] = biological target: Protein phosphatase 1D (Homo sapiens) (UniProt O15297); experiment: Rhodamine-PBP qHTS Assay for Modulators of WT P53-Induced Phosphatase 1 (WIP1) (AID 1347425)
# Summary of the method: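 WIP1 (5 nM final) was preincubated with compound for 1 hour at room temperature. It then dephosphorylated 10 uM VEPPL-pS-QETFS peptide in Tris-HCl pH 7.5 with 30 mM MgCl2. Released Pi was detected by 10 uM Rh-PBP fluorescence (ex 525/em 598 nm) read at 1-min intervals for 11 min, as delta f1 - f0.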
# [14] = Tertiary RLuc qRT-PCR qHTS assay for Zika virus inhibitors (AID 1347169); further: potency means the concentration at half of the fitted maximal effect; nearly all actives have a fitted effect of over 55% in size
# Summary of the method: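 Vero cells (1,000 per well) plated overnight at 37 degrees C, treated with compound in DMSO, then infected with recombinant ZIKV-RLuc (Cambodian) at MOI 1-2 for 48-72 hrs. Live-cell Renilla luciferase substrate added; luminescence read after 1-1.5 hrs.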
smiles,measurement,setting,value
Oc1ccc(-c2nc(-c3ccc(F)cc3)c(-c3ccncc3)[nH]2)cc1,Potency,[1],inactive
same,Potency,[2],inactive
same,Potency,[3],inactive
same,outcome,[4],inactive
same,Potency,[5],inactive
same,outcome,[6],inactive
same,Potency,[7],inactive
O=Nc1c(-c2c(O)[nH]c3cc(Br)ccc23)[nH]c2ccccc12,outcome,[8],inactive
same,Potency,[9],15.8 µM (active)
same,outcome,[4],inactive
same,Potency,[10],14.7 µM (active)
same,Potency,[5],inactive
same,outcome,[6],inactive
Cc1cc(Cl)ccc1OCCCC(=O)NO,Potency,[9],inactive
same,outcome,[4],inactive
Oc1ccc(OCc2ccccc2)cc1,Potency,[11],inactive
same,Potency,[10],inactive
same,Potency,[12],inactive
same,outcome,[13],inactive
same,Potency,[7],inactive
S=c1nc[nH]c2nc[nH]c12,Potency,[2],inactive
same,Potency,[3],inactive
same,Potency,[14],20.8 µM (active)
same,Potency,[11],inactive
same,Potency,[10],inactive
same,Potency,[12],inactive
same,outcome,[13],inactive
same,Potency,[7],inactive
CNC[C@H](O)c1ccc(O)c(O)c1,Potency,[9],inactive
same,Potency,[11],inactive
same,outcome,[4],inactive
same,Potency,[10],inactive
same,Potency,[12],inactive
same,outcome,[13],inactive
same,Potency,[5],inactive
same,outcome,[6],inactive
same,Potency,[7],inactive
